Experimental data as given in PubChem BioAssay AID1159580 (chemical genetic matrix, 2015).
About 2,000 (36%) of roughly 5,500 compounds were called active. Inconclusive results (about 18%) are left out. Cut-off read from the data, not from the text of the source: active = normalized growth mostly below about 0.91 (no sharp cut-off); inconclusive = no clear call, values can overlap the other calls; inactive = mostly above about 0.92. The list shows a part of the results.

Assay: chemical genetic growth profiling, strain panel (AID 1159580);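 note: tested at 20 µM; growth read once vehicle control cultures reached saturation at 30 °C; 1 = growth at the plate median or of vehicle wells; lower values mean less growth of the strain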
Conditions: growth OD
[1] = S. cerevisiae deletion strains, locus YAL013W, strain DEP1, stronger effect = lower value
[2] = S. cerevisiae deletion strains, locus YBR229C, strain ROT2, stronger effect = lower value
[3] = S. cerevisiae deletion strains, locus YDL101C, strain DUN1, stronger effect = lower value
[4] = S. cerevisiae deletion strains, locus YDL134C, strain PPH21, stronger effect = lower value
[5] = S. cerevisiae deletion strains, locus YDR150W, strain NUM1, stronger effect = lower value
[6] = S. cerevisiae deletion strains, locus YEL061C, strain CIN8, stronger effect = lower value
[7] = S. cerevisiae deletion strains, locus YGR078C, strain PAC10, stronger effect = lower value
[8] = S. cerevisiae deletion strains, locus YGR229C, strain SMI1, stronger effect = lower value
[9] = S. cerevisiae deletion strains, locus YHR030C, strain SLT2, stronger effect = lower value
[10] = S. cerevisiae deletion strains, locus YHR087W, strain rtc3, stronger effect = lower value
[11] = S. cerevisiae deletion strains, locus YJR043C, strain POL32, stronger effect = lower value
[12] = S. cerevisiae deletion strains, locus YJR075W, strain HOC1, stronger effect = lower value
[13] = S. cerevisiae deletion strains, locus YLR039C, strain RIC1, stronger effect = lower value
[14] = S. cerevisiae deletion strains, locus YLR058C, strain SHM2 (second series), stronger effect = lower value
[15] = S. cerevisiae deletion strains, locus YLR085C, strain ARP6, stronger effect = lower value
[16] = S. cerevisiae deletion strains, locus YLR262C, strain YPT6, stronger effect = lower value
[17] = S. cerevisiae deletion strains, locus YML094W, strain GIM5, stronger effect = lower value
[18] = S. cerevisiae deletion strains, locus YMR219W, strain ESC1, stronger effect = lower value
[19] = S. cerevisiae deletion strains, locus YMR263W, strain SAP30, stronger effect = lower value
[20] = S. cerevisiae deletion strains, locus YNL153C, strain GIM3, stronger effect = lower value
[21] = S. cerevisiae deletion strains, locus YNL298W, strain CLA4 (second series), stronger effect = lower value
[22] = S. cerevisiae deletion strains, locus YNL322C, strain KRE1, stronger effect = lower value
[23] = S. cerevisiae deletion strains, locus YNR030W, strain Alg12, stronger effect = lower value
[24] = S. cerevisiae deletion strains, locus YPL055C, strain LGE1, stronger effect = lower value
[25] = S. cerevisiae deletion strains, locus YPL241C, strain CIN2, stronger effect = lower value
[26] = S. cerevisiae deletion strains, locus YPR135W, strain CTF4, stronger effect = lower value

Measured: normalized growth

CCN1CN=C(SCc2ccc(C)cc2)NC1
inactive: [1] 0.986 | [2] 0.992 | [3] 0.991 | [4] 1 | [5] 0.932 | [6] 0.997 | [7] 0.983 | [8] 1 | [9] 0.915 | [10] 0.968 | [11] 0.976 | [12] 0.986 | [13] 0.977 | [14] 0.977 | [15] 0.997 | [16] 0.974 | [17] 0.998 | [18] 0.994 | [19] 0.974 | S. cerevisiae deletion strains, locus YMR307W, strain GAS1, stronger effect = lower value 1.05 | [20] 0.98 | [21] 0.975 | [22] 0.994 | [23] 0.986 | [24] 0.947 | [25] 0.978 | [26] 0.904

COc1cc(NC(=O)NS(=O)(=O)c2ccc(C)cc2)cc(C(F)(F)F)c1
inactive: [1] 0.991 | [2] 0.995 | S. cerevisiae deletion strains, locus YCL061C, strain MRC1, stronger effect = lower value 0.987 | [3] 0.99 | [4] 1 | [5] 0.91 | [6] 1.02 | [7] 0.995 | [8] 0.996 | [9] 1.1 | [10] 0.994 | [11] 0.998 | [12] 0.965 | [13] 0.925 | [14] 0.999 | [15] 1.05 | [16] 0.907 | [17] 1.01 | [18] 0.997 | [19] 1 | [20] 0.995 | [21] 1.03 | [22] 0.986 | [23] 1.03 | S. cerevisiae deletion strains, locus YOL006C, strain TOP1, stronger effect = lower value 1.06 | [24] 0.966 | [25] 1.11 | [26] 1.02 | S. cerevisiae strains, strain wild type, stronger effect = lower value 1
